The values that follow come from the supplement of paper PMC8728848.

Common to all, as to assay: glycan array binding signal (z-score within array); higher = stronger binding
For assay [1], the system named is Gal(a1-3)GalNAc. As to conditions: glycan notation: IUPAC condensed, linker removed. In short, it runs like this: (§1)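 The binding signal is a Z-score computed within each array and averaged over linkers. Arrays of the same protein sequence at different concentrations or buffers were also averaged together. Data originate from 3228 arrays in the Consortium for Functional Glycomics database, kept only where the protein sequence was available.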

Assay [2] concerns Gal(a1-3)Gal(b1-4)GlcNAc(b1-3)GalNAc. As to conditions: glycan notation: IUPAC condensed, linker removed. In a few lines:
as §1

Assay [3] has as its system Gal(a1-3)Gal(b1-4)GlcNAc. As to conditions: glycan notation: IUPAC condensed, linker removed. In short, it runs like this: as §1
Assay [4] relates to Gal(a1-3)Gal. The conditions noted are these: glycan notation: IUPAC condensed, linker removed. In short, it runs like this: as §1
Assay [5] relates to Gal(a1-4)Gal(b1-4)Glc. The conditions noted are these: glycan notation: IUPAC condensed, linker removed. In a few lines:
as §1

Assay [6] concerns Gal(b1-2)Gal. As to conditions: glycan notation: IUPAC condensed, linker removed. In short, it runs like this:
as §1

The subject of assay [7] is Gal(b1-3)Gal(b1-4)GlcNAc(b1-2)Man(a1-3)[Gal(b1-3)Gal(b1-4)GlcNAc(b1-2)Man(a1-6)]Man(b1-4)GlcNAc(b1-4)GlcNAc. The conditions noted are these: glycan notation: IUPAC condensed, linker removed. In short, it runs like this:
as §1

In assay [8] the test system is Gal(a1-3)[Gal(a1-4)]Gal(b1-4)GlcNAc. As to conditions: glycan notation: IUPAC condensed, linker removed. In short, it runs like this:
as §1

In assay [9] the test system is Gal(a1-4)Gal(b1-4)Gal. As to conditions: glycan notation: IUPAC condensed, linker removed. In short, it runs like this: as §1
Assay [10] relates to Gal(a1-4)GlcNAc. As to conditions: glycan notation: IUPAC condensed, linker removed. In short, it runs like this: as §1
Assay [11] concerns Gal(a1-4)Gal(b1-4)GlcNAc. As to conditions: glycan notation: IUPAC condensed, linker removed. In a few lines:
as §1

Assay [12] has as its system Gal(a1-6)Glc. The conditions noted are these: glycan notation: IUPAC condensed, linker removed. In a few lines:
as §1

For assay [13], the system named is Gal(a1-4)Gal(b1-4)GlcNAc(b1-3)Gal(b1-4)Glc. The conditions noted are these: glycan notation: IUPAC condensed, linker removed. In a few lines: as §1
For assay [14], the system named is Gal(a1-3)Gal(b1-4)[Fuc(a1-3)]GlcNAc(b1-2)Man(a1-3)[Gal(a1-3)Gal(b1-4)[Fuc(a1-3)]GlcNAc(b1-2)Man(a1-6)]Man(b1-4)GlcNAc(b1-4)GlcNAc. As to conditions: glycan notation: IUPAC condensed, linker removed; mutation: R125K. In a few lines: as §1
For assay [15], the system named is Gal(a1-3)Gal(b1-4)[Fuc(a1-3)]GlcNAc. As to conditions: glycan notation: IUPAC condensed, linker removed; mutation: R125K. In short, it runs like this:
as §1

Assay [16] relates to Gal(b1-3)GalNAc(b1-3)Gal. As to conditions: glycan notation: IUPAC condensed, linker removed; mutation: R125K. In short, it runs like this:
as §1

In assay [17] the test system is Gal(a1-3)Gal(b1-4)Glc. The conditions noted are these: glycan notation: IUPAC condensed, linker removed. In short, it runs like this: as §1
Assay [18] deals with Gal(b1-3)GalNAc(a1-3)[Fuc(a1-2)]Gal(b1-4)GlcNAc. As to conditions: glycan notation: IUPAC condensed, linker removed. In a few lines:
as §1

Assay [19] deals with Gal(b1-3)GalNAc(b1-3)Gal(b1-4)Glc. The conditions noted are these: glycan notation: IUPAC condensed, linker removed. In short, it runs like this:
as §1

The test system of assay [20] is Gal(b1-3)GalNAc(b1-3)Gal(a1-4)Gal(b1-4)Glc. The conditions noted are these: glycan notation: IUPAC condensed, linker removed. In short, it runs like this: as §1

The full list was thinned out, with the strongest signals kept by preference.

C3b (Homo sapiens), P01024, sequence (P01024 23-667): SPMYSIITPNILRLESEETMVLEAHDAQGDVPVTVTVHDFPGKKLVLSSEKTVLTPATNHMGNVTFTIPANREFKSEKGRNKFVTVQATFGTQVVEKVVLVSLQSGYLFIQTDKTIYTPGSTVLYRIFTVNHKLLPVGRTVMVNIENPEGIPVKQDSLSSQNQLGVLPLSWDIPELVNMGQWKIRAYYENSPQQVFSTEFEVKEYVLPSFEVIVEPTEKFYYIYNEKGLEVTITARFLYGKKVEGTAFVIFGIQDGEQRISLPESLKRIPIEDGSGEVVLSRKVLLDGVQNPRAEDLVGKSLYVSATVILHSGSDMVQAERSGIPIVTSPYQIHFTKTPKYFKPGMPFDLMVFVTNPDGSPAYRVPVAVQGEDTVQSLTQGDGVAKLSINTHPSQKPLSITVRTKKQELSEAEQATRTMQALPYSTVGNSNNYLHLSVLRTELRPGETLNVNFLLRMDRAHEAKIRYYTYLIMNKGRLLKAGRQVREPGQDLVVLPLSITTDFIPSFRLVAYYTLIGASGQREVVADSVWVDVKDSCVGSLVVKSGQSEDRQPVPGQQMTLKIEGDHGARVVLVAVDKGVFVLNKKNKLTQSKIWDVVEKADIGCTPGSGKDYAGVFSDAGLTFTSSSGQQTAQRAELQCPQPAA
CHT (Homo sapiens), sequence (chain, as listed by the source): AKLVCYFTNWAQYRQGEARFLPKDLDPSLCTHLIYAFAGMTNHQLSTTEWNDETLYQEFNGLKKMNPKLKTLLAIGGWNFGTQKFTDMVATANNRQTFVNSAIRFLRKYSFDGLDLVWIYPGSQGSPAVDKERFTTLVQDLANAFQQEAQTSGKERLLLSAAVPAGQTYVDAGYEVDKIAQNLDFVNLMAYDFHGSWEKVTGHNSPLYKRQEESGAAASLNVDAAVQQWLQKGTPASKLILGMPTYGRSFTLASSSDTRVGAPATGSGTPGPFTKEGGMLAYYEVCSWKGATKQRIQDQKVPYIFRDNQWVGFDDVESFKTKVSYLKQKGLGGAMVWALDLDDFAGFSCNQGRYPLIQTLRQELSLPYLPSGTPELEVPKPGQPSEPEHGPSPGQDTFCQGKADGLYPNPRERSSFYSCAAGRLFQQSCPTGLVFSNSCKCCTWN
6RG (Lolium perenne), sequence (chain, as listed by the source): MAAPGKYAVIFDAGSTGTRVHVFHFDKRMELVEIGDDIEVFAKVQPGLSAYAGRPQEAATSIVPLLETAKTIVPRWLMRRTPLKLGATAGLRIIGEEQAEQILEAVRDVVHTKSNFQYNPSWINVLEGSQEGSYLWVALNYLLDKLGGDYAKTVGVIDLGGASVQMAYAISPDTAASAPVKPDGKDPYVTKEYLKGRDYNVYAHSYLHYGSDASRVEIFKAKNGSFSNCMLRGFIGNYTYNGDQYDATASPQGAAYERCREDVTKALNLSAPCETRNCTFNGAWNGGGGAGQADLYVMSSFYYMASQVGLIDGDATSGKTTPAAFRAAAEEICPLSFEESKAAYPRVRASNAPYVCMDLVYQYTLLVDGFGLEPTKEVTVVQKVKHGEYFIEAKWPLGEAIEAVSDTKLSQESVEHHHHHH
CHI3L1 (Homo sapiens), P36222, sequence (P36222 whole entry): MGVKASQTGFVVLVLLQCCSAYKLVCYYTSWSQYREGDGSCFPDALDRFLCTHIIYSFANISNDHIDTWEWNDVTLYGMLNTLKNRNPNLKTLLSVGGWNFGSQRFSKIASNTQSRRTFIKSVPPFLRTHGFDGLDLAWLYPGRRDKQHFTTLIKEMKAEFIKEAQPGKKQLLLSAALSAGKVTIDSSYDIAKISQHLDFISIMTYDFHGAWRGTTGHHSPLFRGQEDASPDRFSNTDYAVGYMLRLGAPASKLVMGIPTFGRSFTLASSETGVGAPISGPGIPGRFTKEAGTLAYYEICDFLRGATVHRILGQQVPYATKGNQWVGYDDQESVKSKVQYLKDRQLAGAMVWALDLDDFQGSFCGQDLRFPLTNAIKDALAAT
PILRb (Mus musculus), Q2YSF2, sequence (Q2YSF2 entry or part of it): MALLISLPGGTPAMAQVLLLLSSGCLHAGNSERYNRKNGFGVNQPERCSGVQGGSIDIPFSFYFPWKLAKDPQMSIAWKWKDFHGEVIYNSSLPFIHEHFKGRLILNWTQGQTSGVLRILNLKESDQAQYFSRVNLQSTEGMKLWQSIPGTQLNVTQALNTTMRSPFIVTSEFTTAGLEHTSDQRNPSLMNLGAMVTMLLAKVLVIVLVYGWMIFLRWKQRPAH
PILRa (Mus musculus), Q2YSF3, sequence (Q2YSF3 entry or part of it): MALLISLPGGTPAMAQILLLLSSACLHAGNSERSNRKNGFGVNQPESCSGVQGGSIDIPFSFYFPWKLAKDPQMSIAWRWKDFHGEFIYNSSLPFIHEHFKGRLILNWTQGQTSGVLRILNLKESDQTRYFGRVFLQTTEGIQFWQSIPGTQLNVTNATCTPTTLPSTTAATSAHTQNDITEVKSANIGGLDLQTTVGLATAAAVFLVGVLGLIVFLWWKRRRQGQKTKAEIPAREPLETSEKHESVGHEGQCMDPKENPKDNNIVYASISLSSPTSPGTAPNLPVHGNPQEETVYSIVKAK
Aggrecan (Rattus norvegicus), NP_071526, sequence (chain, as listed by the source): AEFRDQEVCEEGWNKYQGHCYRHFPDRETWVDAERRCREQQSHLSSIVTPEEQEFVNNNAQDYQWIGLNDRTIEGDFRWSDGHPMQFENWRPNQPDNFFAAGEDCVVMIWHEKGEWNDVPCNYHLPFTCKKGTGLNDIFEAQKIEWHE
Regenerating Gene IV (Homo sapiens), Q9BYZ8, sequence (Q9BYZ8 whole entry, looked up): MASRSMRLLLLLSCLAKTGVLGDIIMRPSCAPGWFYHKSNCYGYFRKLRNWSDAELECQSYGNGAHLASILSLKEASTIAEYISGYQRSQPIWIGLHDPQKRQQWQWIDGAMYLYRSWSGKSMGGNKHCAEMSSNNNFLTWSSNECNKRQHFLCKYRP
Avaren (Actinomycete K97), sequence (chain, as listed by the source): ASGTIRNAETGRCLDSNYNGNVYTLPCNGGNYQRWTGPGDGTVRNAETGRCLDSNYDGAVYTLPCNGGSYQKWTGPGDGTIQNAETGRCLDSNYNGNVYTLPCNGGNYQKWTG
wLAT-1A (Homo sapiens), Q01650, sequence (Q01650 whole entry): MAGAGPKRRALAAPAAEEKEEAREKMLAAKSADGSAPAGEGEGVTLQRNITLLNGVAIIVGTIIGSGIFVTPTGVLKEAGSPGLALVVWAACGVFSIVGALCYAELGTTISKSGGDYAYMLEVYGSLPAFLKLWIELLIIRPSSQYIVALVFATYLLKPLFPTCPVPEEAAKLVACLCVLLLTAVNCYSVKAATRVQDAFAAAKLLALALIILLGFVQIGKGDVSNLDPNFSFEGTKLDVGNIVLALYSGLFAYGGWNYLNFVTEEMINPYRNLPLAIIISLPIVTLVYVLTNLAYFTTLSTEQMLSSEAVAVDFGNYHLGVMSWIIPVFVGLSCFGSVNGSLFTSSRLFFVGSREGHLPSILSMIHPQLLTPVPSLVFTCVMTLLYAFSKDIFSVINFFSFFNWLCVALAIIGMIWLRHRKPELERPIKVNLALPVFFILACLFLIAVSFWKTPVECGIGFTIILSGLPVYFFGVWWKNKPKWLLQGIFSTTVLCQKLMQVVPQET
6RG (Lolium perenne), B9U140, sequence (B9U140 entry or part of it): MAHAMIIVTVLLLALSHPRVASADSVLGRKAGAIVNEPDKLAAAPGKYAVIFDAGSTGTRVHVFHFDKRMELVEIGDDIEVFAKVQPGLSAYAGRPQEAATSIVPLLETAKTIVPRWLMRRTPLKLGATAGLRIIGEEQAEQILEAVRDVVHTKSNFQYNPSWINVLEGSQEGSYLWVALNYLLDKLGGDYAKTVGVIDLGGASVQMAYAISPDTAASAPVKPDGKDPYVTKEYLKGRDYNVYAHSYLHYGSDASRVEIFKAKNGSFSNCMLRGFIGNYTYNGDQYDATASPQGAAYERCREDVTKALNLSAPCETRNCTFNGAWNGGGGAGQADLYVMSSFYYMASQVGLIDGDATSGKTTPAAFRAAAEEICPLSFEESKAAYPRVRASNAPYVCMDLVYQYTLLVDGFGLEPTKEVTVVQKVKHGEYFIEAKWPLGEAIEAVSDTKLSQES

Turning to wLAT-1A (Homo sapiens), Q01650, the “glycan array binding signal (z-score)” value in assay [1] worked out at 0.501.

In the case of PILRb (Mus musculus), Q2YSF2, the “glycan array binding signal (z-score)” value in assay [2] was -0.089; in assay [3] it was -0.363; in assay [4], 2.68; in assay [5], 0.026; in assay [6] it was -0.075; in assay [7] it was 0.382.

For CHT (Homo sapiens), the “glycan array binding signal (z-score)” value in assay [8] (mutation: D138V, E140I) is -0.162; in assay [9] (mutation: D138V, E140I), -0.141; in assay [10] (mutation: D138V, E140I) it was 0.017.

CHI3L1 (Homo sapiens), P36222: the “glycan array binding signal (z-score)” value was -0.117 in assay [11], -0.088 in [12] and -0.006 in [6].

As for Aggrecan (Rattus norvegicus), NP_071526, the “glycan array binding signal (z-score)” value in [13] is -0.204.

Siglec-8 (Homo sapiens), Q9NYZ4: the “glycan array binding signal (z-score)” value in assay [14] was 1.51; in [15], -0.444; in assay [8], -0.14; in assay [5] (mutation: R125K) it was 0.026; in [7], -0.073; in [16] it was -0.035.

Take PILRa (Mus musculus), Q2YSF3: the results for the “glycan array binding signal (z-score)” value in [17] and in assay [18] were 0.145 and -0.192, respectively.

For 6RG (Lolium perenne), B9U140, the “glycan array binding signal (z-score)” value in assay [17] is -0.272.

Take Avaren (Actinomycete K97): the “glycan array binding signal (z-score)” value in assay [17] amounted to 0.305.

As to HARE (Homo sapiens), Q8WWQ8, the “glycan array binding signal (z-score)” value in assay [6] was -0.074.

With 6RG (Lolium perenne), the “glycan array binding signal (z-score)” value worked out at 6.25 in assay [9], 6.7 in [5] and 6.16 in [19].

With “Regenerating Gene IV (Homo sapiens), Q9BYZ8”, the “glycan array binding signal (z-score)” value in assay [20] was -0.44.

Regarding C3b (Homo sapiens), P01024, the “glycan array binding signal (z-score)” value in [17] is 1.67; in assay [4] it was 2.77; in assay [10], -0.904.
